The whole screen tested about 2,100 compounds, of which about 760 (36%) were called active. A selection follows. Values without a mark were called inactive.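 How the source made its calls: active means thallium-flux fluorescence traces judged by eye to show enhanced or reduced glutamate response, manual score 1 or -1, so both directions (some results past the limit were not filed as active); inactive means the rest, including fluorescent or raised-baseline compounds.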

A short description of this test: non-GIRK thallium flux modulation in mGlu8 cells, confirmation, counter-screen for GIRK activator project, cell-based, HEK-293 rmGlu8, no GIRK (AID 623868).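 Further: extra codes mark interference with 3 for fluorescent and 4 for baseline rise.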 To be noted: thallium flux fluorescence, at 10 µM, actives lie on both sides, codes: 1 enhancer, -1 blocker, 0 none, thallium stimulus containing EC20 glutamate.
With `CCc1ccc2c(c1)C1(NN=C(c3ccc(C)cc3)S1)C(=O)N2` (stereo not drawn), the manual score was 0.

Turning to `CC1CC(C)CN(Cc2nc(N)nc(Nc3ccc4ccccc4c3)n2)C1` (stereo not drawn), the manual score is 0.

For `O=C(NC(=S)N1CCCc2ccccc21)c1ccc(Cl)cc1`, the manual score was 1 (active).

With `S=c1[nH]nc(COc2ccccc2)n1C1CCCCC1`, the manual score was 1 (active).

Consider `O=C(NC(=S)Nc1ccc(N2CCOCC2)c(Cl)c1)c1cncc(Br)c1`, for which the manual score is 1 (active).

For the compound `S=C1Nc2cc(Cl)ccc2Sc2ccccc21`, the manual score is 1 (active).

Take `N#Cc1ccc(-c2csc(NC3=NCCCCC3)n2)cc1`: the manual score is 0.

For the compound `S=c1nc(-c2ccc(Br)cc2)oc2c1CCCC2`, the manual score is 1 (active).

Regarding `O=C1CN(C(=O)CSc2nc3cc(Cl)ccc3c(=O)n2Cc2ccccc2)c2ccccc2N1`, the manual score was 1 (active).

As to `N[C@@H](Cc1ccccc1)c1nnc(SCc2ccccc2F)o1`, the manual score was 0.

On to `Cc1sc2nc(C(C)C)nc(SCC(=O)NCc3ccco3)c2c1C`, for which the manual score is 1 (active).

For the compound `CCOC(=O)C(CC)Sc1nnc(COc2ccc(C)cc2)n1-c1ccccc1` (stereo not drawn), the manual score was 3.

As to `OC(c1ccccc1)C1CN(Cc2ccccc2)CCC1(O)c1ccccc1` (stereo not drawn), the manual score is 0.

Take `O=C(NC(=S)Nc1ccccc1N1CCOCC1)c1ccco1`: the manual score is 1 (active).

As for `CC1CCN(C(=S)NC(=O)c2ccccc2)CC1`, the manual score is 0.5.

With `CCOC(=O)CN(C(=O)CSc1nnc(Cc2ccccc2)n1-c1ccc(C)cc1)c1ccccc1`, the manual score was 0.

Consider `COc1cccc(C(=O)NC(=S)Nc2ccc3c4c(cccc24)CC3)c1`, for which the manual score was 1 (active).

In the case of `CN(C)CCCN1C(=O)c2oc3ccccc3c(=O)c2C1c1cccs1` (stereo not drawn), the manual score is 1 (active).

In the case of `COCCN=c1scc(-c2cccs2)n1/N=C/c1ccc(O)c(O)c1O`, the manual score is 0.

Turning to `COc1ccc2cc(C(=O)Nc3ccccc3)sc(=O)c2c1OC`, the manual score was 0.

In the case of `O=C(NCCN1CCN(C(=O)Nc2ccccc2)CC1)Nc1ccccc1`, the manual score was 0.

`CCCOc1cccc(-c2cc(-c3n[nH]c(=S)n3CC)c3ccccc3n2)c1`: the manual score was 1 (active).

Take `CCCN(CCC)CCCNC(=O)c1cc2c(=O)n(C)c3ccccc3c2n1C`: the manual score is 0.

Regarding `CN1CCN(C(=S)NC(=O)/C=C/c2cccc3ccccc23)CC1`, the manual score is 0.

Take `N=c1oc2ccc3ccccc3c2cc1-c1nc(-c2ccccc2)cs1`: the manual score was 3.

For `O=C(/C=C/c1ccccc1)NC(NC(=S)Nc1cccc(O)c1)C(Cl)(Cl)Cl` (stereo not drawn), the manual score is 3.

With `Cc1cc2cc3c(cc2nc1SCC(=O)N1CCN(C(=O)c2ccco2)CC1)OCO3`, the manual score is -1 (active).

For the compound `O=[n+]1cc(-c2ccccc2)n([O-])c2c1CCC2`, the manual score was 0.

For the compound `CCCn1nc2cc(C(=O)NCCc3ccc(C)cc3)ccc2c1OCC`, the manual score was 0.

Consider `COc1ccc(CNc2nc(-c3cccnc3)nn2C(=O)c2ccco2)cc1`, for which the manual score is -1 (active).

Regarding `CCOc1ccccc1-c1c2cc(O)c(=O)cc-2oc2cc(O)c(O)cc12`, the manual score was 0.

As to `Cc1[nH]n(-c2ccccc2)c(=O)c1N=Nc1nccs1`, the manual score is 1 (active).

`C=C(C)C1CC=C(C)/C(=N/NC(=S)Nc2ccccc2)C1` (stereo not drawn): the manual score is 0.

On to `CC(C)Cn1c2c(c(O)c(C(=O)Nc3ncccc3O)c1=O)CCCC2`, for which the manual score is -1 (active).

`CC(CCc1ccccc1)NC(=O)N1CCOCC1` (stereo not drawn): the manual score was 0.

For `CC1CCN(c2ccc(NC(=S)NC(=O)c3ccco3)cc2)CC1`, the manual score is 1 (active).

Turning to `CCN1CCN(C(=O)c2ccc3c(=O)n(C4CCCC4)c(=S)[nH]c3c2)CC1`, the manual score was 0.

Take `Cc1ccccc1Cn1cc(NC(=O)c2nc3ncccn3n2)cn1`: the manual score is 0.

As for `O=c1c2cc(Cl)ccc2[nH]c(=S)n1Cc1cccs1`, the manual score is 1 (active).

In the case of `C=CCN(CC=C)C(=S)NC(=O)c1ccc(OC)c(Br)c1`, the manual score was 1 (active).

As to `CCOC(=O)C(C)Sc1nnc(-c2c[nH]c3ccccc23)n1C` (stereo not drawn), the manual score is 0.

`CC(C)N=c1scc(-c2cccs2)n1/N=C/c1ccc(O)c(O)c1O`: the manual score is 0.

On to `O=C(NC(=S)NCCC1=CCCCC1)c1cncc(Br)c1`, for which the manual score was 1 (active).

Regarding `COC(=O)c1ccccc1NC(=S)NC(=O)COc1ccccc1`, the manual score was 1 (active).

Take `O=C(CC(O)(C(F)(F)F)C(F)(F)F)Nc1ccc(Cl)c(Cl)c1`: the manual score was 0.

Regarding `CSc1cccc(NC(=O)CN(c2ccccc2)S(=O)(=O)N(C)C)c1`, the manual score was 0.

Consider `COc1cc(NC(=O)CS(=O)(=O)c2ccc(C)cc2)cc(OC)c1OC`, for which the manual score was 0.

In the case of `C/C(=N\NC(=O)c1ccc(Cl)cc1)c1ccc(Br)s1`, the manual score was 1 (active).

In the case of `COc1cccc(N(CC(=O)NCc2cccnc2)S(C)(=O)=O)c1`, the manual score was 0.

As for `CSc1ccccc1NC(=O)Nc1ccc(Cl)cc1`, the manual score is 0.

As to `FC(F)(F)Oc1ccc(NC(=S)NCc2ccccc2)cc1`, the manual score was 0.

For the compound `CN1CCN(CC(=O)N2c3ccccc3C(C)(c3ccccc3)CC2(C)C)CC1` (stereo not drawn), the manual score is 0.

On to `CCCCn1c(N)c(C(=S)NC(=O)CC(C)C)c(=O)n(C)c1=O`, for which the manual score was 1 (active).

As for `O=C(NC(=S)N1CCc2ccccc21)c1ccccc1Br`, the manual score is 1 (active).

With `CCCn1c(O)c(N=NC(=O)c2ccco2)c2ccccc21`, the manual score is 1 (active).

Take `COCC(C)OC(=O)c1c(N)n(CC(C)C)c2nc3ccccc3nc12` (stereo not drawn): the manual score is 0.

Take `COc1ccc(N(CC(=O)NCCSc2ccccn2)S(C)(=O)=O)cc1Cl`: the manual score is 0.

Take `Fc1cc(Br)ccc1NC(=S)NCCc1ccccc1`: the manual score is 0.

Take `O=C1c2ccccc2C(=O)N1Nc1ccccc1`: the manual score is 0.

Turning to `O=C(NC(=S)Nc1ccccn1)c1ccco1`, the manual score is 1 (active).

Take `O=C(NNC(=S)Nc1ccccc1)c1cccc(Br)c1`: the manual score was 1 (active).

Take `CSCSC1=C(C#N)C(c2ccc(Cl)cc2)C(C(C)=O)=C(C)N1` (stereo not drawn): the manual score was 0.

Turning to `O=C(CC(=O)c1ccccc1O)c1ccc(F)cc1`, the manual score is 1 (active).

For `O=C(CSc1nc2ccc(Cl)cc2[nH]1)Nc1ccc2c(c1)CCC2`, the manual score was 0.

As for `Cc1cccc(NC(=O)COc2ccc(Br)cc2/C=N/O)c1`, the manual score is 0.

On to `Cc1cc(C)nc(Sc2ncnc3sc4c(c23)CCC4)n1`, for which the manual score is 1 (active).

With `Cc1ccc(NC(=S)c2nc3ccccc3[nH]2)cc1`, the manual score was 1 (active).

`O=C1c2ccccc2NC(c2ccc(-c3cccc(Cl)c3)o2)N1O` (stereo not drawn): the manual score is 1 (active).

On to `CN(C)S(=O)(=O)c1cc(NC(=O)COC(=O)c2ccc3c(c2)OCO3)ccc1Cl`, for which the manual score was 0.

As for `CCOc1ccc(Nc2ncnc(N)n2)cc1`, the manual score was 0.

`Cc1cc(N2CCOCC2)n2nc(C)c(-c3ccccc3)c2n1`: the manual score was 0.

As for `CCC(=O)Oc1oc(-c2ccccc2)nc1C=Nc1ccccc1OC`, the manual score is -1 (active).

Take `CCOC(=O)C1=C(C)OC(N)=C(C#N)C1c1cncc(-c2ccc(F)cc2)c1` (stereo not drawn): the manual score is 0.

As for `O=C(NN=C1c2ccccc2-c2ccccc21)c1cccc(Br)c1`, the manual score was 1 (active).

As for `O=C(Nc1nc(-c2cc3ccccc3oc2=O)cs1)c1ccc(Br)o1`, the manual score was 0.

With `COc1cccc(C(=O)NC(=S)N2CCN(c3ccc(C(F)(F)F)cc3[N+](=O)[O-])CC2)c1`, the manual score is 1 (active).

Turning to `Cc1ccccc1C(=O)NC(=S)Nc1sc2c(c1C#N)CCCC2`, the manual score is 0.

Regarding `S=C(Nc1cccc(Br)c1)c1ccccc1`, the manual score is 0.

Consider `Cc1nc(/N=C(\N)NC(=O)c2ccccc2)nc2ccccc12`, for which the manual score was 0.

`CCOC(=O)c1cccc(NC(=O)CSc2nnc(C3CCCCC3)n2C)c1`: the manual score is -1 (active).

On to `Cc1ccccc1NC(=S)NC(=O)c1cncc(Br)c1`, for which the manual score is 1 (active).

For `CCOC(=O)c1c(-c2ccccc2)csc1NC(=S)NC`, the manual score was 1 (active).

With `CC(C)c1nc(=S)c2ccccc2[nH]1`, the manual score was 1 (active).

Take `CCOC(=O)C1=NNC(C(=O)c2ccc(OC)cc2)C1c1ccccc1` (stereo not drawn): the manual score is 0.

In the case of `CC1CCCCC1n1c(=S)[nH]c2ccccc2c1=O` (stereo not drawn), the manual score is 1 (active).

Turning to `CCC(c1nnnn1Cc1ccc(OC)cc1)N(CCCO)Cc1cc2cc3c(cc2[nH]c1=O)OCO3` (stereo not drawn), the manual score is 0.

Take `O=C(NC(=S)N1CCN(c2ccc(Cl)cc2[N+](=O)[O-])CC1)c1cccs1`: the manual score was 1 (active).

Turning to `CN(C)Cc1cc(C(C)(C)C)c(O)c(C(C)(C)C)c1`, the manual score is 0.

As for `Cc1cc(C)c(-n2c(C)cc(/C=C3/NC(=O)NC3=O)c2C)c(C)c1`, the manual score was 0.

For the compound `O=C1OC2(CCCCC2)OC(=O)C1=CNc1nc2ccccc2s1`, the manual score was 1 (active).

`CCc1ccc(/C=c2\s/c(=C\C(=O)C(C)(C)C)[nH]c2=O)cc1`: the manual score was 0.

On to `Cc1cc(NC(=O)c2ccco2)ccc1NC(=O)Cc1cccs1`, for which the manual score is 0.

Take `N#C/C(=N\Nc1ccc(Cl)cc1)C(=O)c1ccccc1`: the manual score is -1 (active).

In the case of `Cc1ccccc1OCC(=O)N/N=C/c1cccn1C`, the manual score is 0.

In the case of `CN(C)c1nc(OCCNC(=O)COc2ccc(Cl)cc2Cl)nc(N2CCOCC2)n1`, the manual score is 0.

In the case of `O=C(/C=C/c1ccc(Cl)cc1)NC(=S)NN1CCCCC1c1cccnc1` (stereo not drawn), the manual score was 0.

Take `Cc1cc(C)nc(N2CCCC(C(=O)NCCc3ccc(F)cc3)C2)n1` (stereo not drawn): the manual score is 0.

For `Cc1ccc(-n2[nH]c(C)c(C=Nc3cc(C)ccn3)c2=O)cc1`, the manual score was 1 (active).

As to `CC(C)COn1c(=S)[nH]c2ccccc2c1=O`, the manual score was 1 (active).

As for `COc1cc(C(=O)NC2CC3CCCC(C2)N3CC(=O)Nc2ccccc2)cc(OC)c1OC` (stereo not drawn), the manual score was -1 (active).

With `O=C(NC(=S)N1CCN(c2ccc([N+](=O)[O-])cc2)CC1)c1ccc(F)cc1`, the manual score was 1 (active).

For the compound `N#C/C(=C/c1ccc(N2CCOCC2)o1)c1nc2ccccc2[nH]1`, the manual score is 3.

With `CC(C)C(C)(C#N)NC(=O)CSc1ncnc2sc(-c3ccccc3)cc12` (stereo not drawn), the manual score was 0.

Regarding `O=C(c1ccco1)N1CCN(c2ncnc3scc(-c4cccs4)c23)CC1`, the manual score was 0.

As to `Cc1ccc(-c2cn(-c3ccccc3)c(SCC(=O)NC3CCS(=O)(=O)C3)n2)cc1C` (stereo not drawn), the manual score was 1 (active).

For the compound `CN1C=CC2=C(C#N)C(N)C(C#N)(C#N)[C@H](c3ccccc3)[C@H]2C1` (stereo partly drawn), the manual score was 3.

`CC(C)NS(=O)(=O)c1ccc(OCC(=O)Nc2ccc3c(c2)OCO3)c(Cl)c1`: the manual score is 0.

As to `COc1cccc(N2CCN(c3c4c(nc5ncnn35)CCC4)CC2)c1`, the manual score is 0.
